Compound activity from PubChem.
This is a sample that favours compounds with a hit; in the whole collection about 4.7% have one here.
TRHR ag – TRH receptor (human) agonism | activation, % at 2 µM | TRHR cells, calcium flux fluo-8, FDSS agonist mode | 360,000 tested, 0.18% active | P34981; note: 0% is about no effect
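Steps: seed TRHR cells overnight; add fluo-8 no-wash Ca dye, RT 30 min–1.5 h; record 10 s baseline; pin-transfer compounds; monitor fluorescence 1 cycle/s for the agonist window. Calcium increases flag candidate agonists.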
D1 PAM – potentiators of human D1 dopamine receptor | HEK293 TREx D1 cells, calcium flux, dopamine EC20 potentiation | 360,000 tested, 0.036% active | P21728 | potentiation, % at 10 µM; in the data active = potentiation above about 30%; note: 0% is about no effect
Target sequence (P21728 whole entry, looked up): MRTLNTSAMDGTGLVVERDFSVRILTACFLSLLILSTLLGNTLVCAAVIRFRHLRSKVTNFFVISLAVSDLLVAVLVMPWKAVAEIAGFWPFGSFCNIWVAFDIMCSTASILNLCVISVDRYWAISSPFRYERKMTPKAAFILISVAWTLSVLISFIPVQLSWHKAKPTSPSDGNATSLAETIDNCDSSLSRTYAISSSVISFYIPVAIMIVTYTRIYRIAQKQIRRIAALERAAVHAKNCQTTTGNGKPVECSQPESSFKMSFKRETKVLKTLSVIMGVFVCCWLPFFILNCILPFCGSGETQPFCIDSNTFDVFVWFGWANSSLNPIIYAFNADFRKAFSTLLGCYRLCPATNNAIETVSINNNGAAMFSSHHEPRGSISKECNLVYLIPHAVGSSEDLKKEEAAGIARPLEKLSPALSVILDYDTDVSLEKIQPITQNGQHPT
D1 ag – activates the human D1 dopamine receptor; HEK293 T-REx D1 cells, calcium flux, agonist mode; AID 504660; activation, % at 2 µM; P21728; 360,000 tested, 1% active; note: 0% is about no effect
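Inducible HEK293 T-REx D1 cells, force-coupled to calcium signalling, were plated at 4000 cells/well with tetracycline and held overnight at 30 C. After no-wash calcium dye loading, compound-evoked calcium rise over 180 s flagged agonists.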
TRHR enhancer – allosterically enhances the human TRH receptor | 360,000 tested, 0.66% active | TRHR cells, fluo-8 calcium fluorescence, EC20 TRH enhancement | AID 493056 | enhancement, % at 2 µM; in the data active = enhancement above about 30%; note: 0% is about no effect
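Enhancer read-out: after compound pinning and an initial kinetic agonist-mode read, an EC20 of TRH (10 nM final) was injected and fluo-8 calcium signal (Ex 480/Em 530) followed at 1 s/cycle for 100 cycles in TRHR-expressing cells.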
D1 antagonist – human D1 dopamine receptor antagonism. P21728. activity change, negative = inhibition, % at 10 µM. 360,000 tested, 3.2% active. AID 504652. HEK293 TREx D1 cells, calcium flux, dopamine EC80; hits give low values; in the data active = activity change below about -30%; note: % is set by controls: 0 for no effect and ±100 for the full control effect
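Allosteric or orthosteric antagonism assessed as attenuation of the calcium response to EC80 dopamine, added 180 s after compound, in induced HEK293 Trex D1 cells loaded with no-wash calcium dye.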
* = called active by the depositor. Cut-off read from the data, not from the text of the source, unless noted: active = activation above about 30%; inactive = the rest.

Screening CCC1CN(C(=O)N2CCC(C(=O)NCCC3=CCCCC3)CC2)c2cc(C)ccc2O1 (stereo not given) returned TRHR ag 0, D1 PAM -3, D1 ag 1, TRHR enhancer -7 and D1 antagonist -31*.
Screening COc1cccc2cc(C(=O)NCCc3ccccc3)oc12 returned TRHR ag 2, D1 PAM -6, D1 ag 57*, TRHR enhancer 7 and D1 antagonist -34*.
`COc1cccc(C(=O)N2CCN(C(=O)C3COc4ccccc4O3)CC2)c1` (stereo not given) gave TRHR ag 0, D1 PAM -2, D1 ag 3, TRHR enhancer 4 and D1 antagonist -32*.
For Cc1ccc(S(=O)(=O)N(C)c2ccccc2C(=O)N2CCOCC2)cc1 the results were TRHR ag 0, D1 PAM 2, D1 ag 1, TRHR enhancer -3 and D1 antagonist -3.
For Cc1ccc(Cl)cc1NC(=O)CCCn1c(=O)c2cccn2c2ccccc21 the results were TRHR ag 0, D1 PAM -4, D1 ag -2, TRHR enhancer -1 and D1 antagonist 9.
Screening COc1cccc(N2CCN(CC(=O)N3CCN(S(=O)(=O)c4ccc(Cl)cc4)CC3)CC2)c1 returned TRHR ag 0, D1 PAM -5, D1 ag 10, TRHR enhancer 2 and D1 antagonist -24.
`COc1ccc(CC(=O)OCC(=O)N2CCN(S(=O)(=O)c3ccc(C)cc3C)CC2)cc1` gave TRHR ag 0, D1 PAM -6, D1 ag 5, TRHR enhancer 5 and D1 antagonist -90*.
Screening Cc1ccc(S(=O)(=O)NC(=O)c2cc(C)n(CCCN3CCOCC3)c2C)cc1 returned TRHR ag 1, D1 PAM 1, D1 ag 1, TRHR enhancer -1 and D1 antagonist 1.
COc1ccc(CNC(=O)CCCCCn2c(=O)[nH]c3ccccc3c2=O)cc1 was read as TRHR ag 0, D1 PAM -3, D1 ag 0, TRHR enhancer 3 and D1 antagonist 3.
For c1ccc(-c2cc(CSc3nc4ccccc4[nH]3)on2)cc1 the results were TRHR ag 0, D1 PAM -4, D1 ag 16, TRHR enhancer -1 and D1 antagonist -31*.
Screening O=C(CSC1CC(=O)N(CCc2ccccc2)C1=O)Nc1cccc(Cl)c1 (stereo not given) returned TRHR ag -2, D1 PAM 0, D1 ag 33*, TRHR enhancer -9 and D1 antagonist -4.
CCCc1ccc(Oc2cn[nH]c2-c2ccc(O)c(C)c2O)cc1 was read as TRHR ag 2, D1 PAM -11, D1 ag 33*, TRHR enhancer 10 and D1 antagonist -17.
Screening Cc1cc2nn(-c3ccccc3)nc2cc1NC(=O)COc1ccc(Cl)cc1 returned TRHR ag -1, D1 PAM -2, D1 ag 1, TRHR enhancer 3 and D1 antagonist 4.
Screening Cc1onc(-c2ccccc2)c1C(=O)Nc1nc(-c2cc(F)ccc2F)cs1 returned TRHR ag 0, D1 PAM -7, D1 ag 2, TRHR enhancer -12 and D1 antagonist -5.
COc1ccc(-c2noc(=O)n2Cc2ccccc2F)cc1 was read as TRHR ag -1, D1 PAM -5, D1 ag 4, TRHR enhancer 1 and D1 antagonist -30*.
For Nc1c(-c2nc(-c3ccc4c(c3)OCO4)cs2)c2ccccn2c1C(=O)c1ccc(Cl)cc1 the results were TRHR ag 0, D1 PAM -1, D1 ag 0, TRHR enhancer 3 and D1 antagonist 9.
For CCOc1ccc(NS(=O)(=O)c2ccc(NC(=S)NC(=O)CC(C)C)cc2)cc1 the results were TRHR ag 4, D1 PAM 0, D1 ag 26, TRHR enhancer 32* and D1 antagonist 46.
Screening O=C(CN1CCN(S(=O)(=O)c2ccc(Cl)cc2)CC1)Nc1ccc2c(c1)CCC2 returned TRHR ag 0, D1 PAM -4, D1 ag 4, TRHR enhancer -1 and D1 antagonist -4.
Screening COc1cc(C(O)c2nc3ccccc3s2)cc(OC)c1OC (stereo not given) returned TRHR ag -1, D1 PAM -1, D1 ag 6, TRHR enhancer 5 and D1 antagonist -8.
Screening COc1ccc(Cl)cc1Nc1ncnc2c1c(-c1ccccc1)cn2-c1ccccc1 returned TRHR ag -1, D1 PAM -2, D1 ag -1, TRHR enhancer -16 and D1 antagonist -58*.
For CCN(CC)c1ccc(/C=C/C(=O)c2ccc(Br)cc2)cc1 the results were TRHR ag 166*, D1 PAM -8, D1 ag 425*, TRHR enhancer -1 and D1 antagonist -67*.
For CCN(CC)CCNc1cc(C)c(C#N)c2nc3ccccc3n12 the results were TRHR ag 1, D1 PAM -4, D1 ag 2, TRHR enhancer 7 and D1 antagonist -4.
CC(C)c1ccc(/C=C/C(=O)Nc2nn[nH]n2)cc1 was read as TRHR ag 0, D1 PAM -4, D1 ag 3, TRHR enhancer 4 and D1 antagonist -31*.
N#C/C(=C\c1ccncc1)c1nc2ccccc2c(=O)[nH]1 was read as TRHR ag 6, D1 PAM -4, D1 ag 7, TRHR enhancer -4 and D1 antagonist -39*.
Screening Cc1cc(NC(=O)CSc2ccccc2)no1 returned TRHR ag 0, D1 PAM -1, D1 ag 1, TRHR enhancer -5 and D1 antagonist -19.
`Cc1nn2c(N3CCN(CCO)CC3)c3c(nc2c1-c1ccccc1)CCCC3` gave TRHR ag -1, D1 PAM -2, D1 ag 9, TRHR enhancer -8 and D1 antagonist -66*.
`O=C(CN1CCC(n2nnc3cc(F)ccc32)CC1)NC1CC1` gave TRHR ag 1, D1 PAM -5, D1 ag 3, TRHR enhancer 6 and D1 antagonist -49*.
Screening CN1CCN(Cc2c(O)ccc3occ(C(=O)c4ccccc4)c23)CC1 returned TRHR ag 0, D1 PAM -11, D1 ag 15, TRHR enhancer 28 and D1 antagonist -77*.
Screening CCN1CCN(c2ccc(NC(=O)CCc3c(C)nc4c(-c5ccc(F)cc5)c(C)nn4c3C)cc2)CC1 returned TRHR ag 0, D1 PAM -14, D1 ag 6, TRHR enhancer 8 and D1 antagonist -79*.
